# Unmarked numbers belong to inactive results.
# Test system: Mel-DCC-11-R
# Experiment: cell viability relative to DMSO control (fraction of DMSO control); higher = less cytotoxic, active = 0.8 or less
# Conditions: 1 µM; 120 h; vemurafenib co-treatment 0 µM
# Protocol: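 Same 315-drug TargetMol library at 1 µM in duplicate, 120 h, ATPlite luminescence normalised to DMSO controls, on the vemurafenib-resistant subline Mel-DCC-11-R cultured alone or with 8 µM vemurafenib co-treatment (Mel-DCC-11-R + V).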
row,SMILES,cell viability
1,O=C(Nc1c(Cl)cncc1Cl)c1ccc(OC(F)F)c(OCC2CC2)c1 [Roflumilast],1.15
2,CCc1cn([C@H]2C[C@H](O)[C@@H](CO)O2)c(=O)[nH]c1=O [Edoxudine],0.776 (active)
3,CCN(CC)CCOc1ccc2c(c1)C(=O)c1cc(OCCN(CC)CC)ccc1-2.Cl.Cl [Tilorone dihydrochloride],0.883
4,O=c1c(-c2ccc(O)cc2)coc2cc(O)cc(O)c12 [Genistein],0.984
5,O=c1[nH]c(=O)n(C2CCCO2)cc1F (stereo not given) [Tegafur],0.895
6,CN(N=O)C(=O)N[C@@H]1[C@@H](O)[C@H](O)[C@@H](CO)O[C@@H]1O [Streptozocin],0.976
7,CNC(=O)c1cc(Oc2ccc(NC(=O)Nc3ccc(Cl)c(C(F)(F)F)c3)cc2)ccn1.Cc1ccc(S(=O)(=O)O)cc1 [Sorafenib tosylate],1.02
8,C.CCN(CC)CCCC(C)Nc1ccnc2cc(Cl)ccc12.O=P(O)(O)O.O=P(O)(O)O (stereo not given) [Chloroquine diphosphate],0.913
9,CC1=C(/C=C/C(C)=C/C=C/C(C)=C/C(=O)O)C(C)(C)CCC1 [Tretinoin],0.946
10,C[C@@H](CN1CC(=O)NC(=O)C1)N1CC(=O)NC(=O)C1.Cl [Dexrazoxane HCl],1.09
11,O=C(/C=C/c1ccc(O)cc1)c1ccc(O)cc1O [Isoliquiritigenin],0.834
12,O=C(CCCCCCC(=O)Nc1ccccc1)NO [Vorinostat],0.923
13,C[C@]12CC[C@@H]3c4ccc(O)cc4C[C@@H](CCCCCCCCCS(=O)CCCC(F)(F)C(F)(F)F)[C@H]3[C@@H]1CC[C@@H]2O (stereo not given in full) [Fulvestrant],0.987
14,Cl.N=c1ccn2c(n1)O[C@H]1[C@H](O)[C@@H](CO)O[C@H]12 [Cyclocytidine hydrochloride],0.873
15,N.N.O=C([O-])C[O-].[Pt+2] [Nedaplatin],1
16,Nc1ncn([C@@H]2O[C@H](CO)[C@@H](O)[C@H]2O)c(=O)n1 [Mylosar],0.927
17,Cn1cnc2c(F)c(Nc3ccc(Br)cc3F)c(C(=O)NOCCO)cc21 [Binimetinib],0.664 (active)
18,Nc1nc(=S)c2[nH]cnc2[nH]1 [Thioguanine],1.31
19,C=CC(=O)N1CCC[C@@H](n2nc(-c3ccc(Oc4ccccc4)cc3)c3c(N)ncnc32)C1 [Ibrutinib],0.855
20,CCc1ccc(CCOc2ccc(CC3SC(=O)NC3=O)cc2)nc1.Cl (stereo not given) [Pioglitazone hydrochloride],0.921

# Same assay, conditions: 1 µM; 120 h; vemurafenib co-treatment 8 µM
row,SMILES,cell viability
1,O=C(Nc1c(Cl)cncc1Cl)c1ccc(OC(F)F)c(OCC2CC2)c1 [Roflumilast],1.31
2,CCc1cn([C@H]2C[C@H](O)[C@@H](CO)O2)c(=O)[nH]c1=O [Edoxudine],0.802
3,CCN(CC)CCOc1ccc2c(c1)C(=O)c1cc(OCCN(CC)CC)ccc1-2.Cl.Cl [Tilorone dihydrochloride],1.15
4,O=c1c(-c2ccc(O)cc2)coc2cc(O)cc(O)c12 [Genistein],1.02
5,O=c1[nH]c(=O)n(C2CCCO2)cc1F (stereo not given) [Tegafur],0.865
6,CN(N=O)C(=O)N[C@@H]1[C@@H](O)[C@H](O)[C@@H](CO)O[C@@H]1O [Streptozocin],1.1
7,CNC(=O)c1cc(Oc2ccc(NC(=O)Nc3ccc(Cl)c(C(F)(F)F)c3)cc2)ccn1.Cc1ccc(S(=O)(=O)O)cc1 [Sorafenib tosylate],1.1
8,C.CCN(CC)CCCC(C)Nc1ccnc2cc(Cl)ccc12.O=P(O)(O)O.O=P(O)(O)O (stereo not given) [Chloroquine diphosphate],1.1
9,CC1=C(/C=C/C(C)=C/C=C/C(C)=C/C(=O)O)C(C)(C)CCC1 [Tretinoin],1.19
10,C[C@@H](CN1CC(=O)NC(=O)C1)N1CC(=O)NC(=O)C1.Cl [Dexrazoxane HCl],1.13
11,O=C(/C=C/c1ccc(O)cc1)c1ccc(O)cc1O [Isoliquiritigenin],1.02
12,O=C(CCCCCCC(=O)Nc1ccccc1)NO [Vorinostat],1.04
13,C[C@]12CC[C@@H]3c4ccc(O)cc4C[C@@H](CCCCCCCCCS(=O)CCCC(F)(F)C(F)(F)F)[C@H]3[C@@H]1CC[C@@H]2O (stereo not given in full) [Fulvestrant],0.809
14,Cl.N=c1ccn2c(n1)O[C@H]1[C@H](O)[C@@H](CO)O[C@H]12 [Cyclocytidine hydrochloride],0.599 (active)
15,N.N.O=C([O-])C[O-].[Pt+2] [Nedaplatin],1.18
16,Nc1ncn([C@@H]2O[C@H](CO)[C@@H](O)[C@H]2O)c(=O)n1 [Mylosar],0.745 (active)
17,Cn1cnc2c(F)c(Nc3ccc(Br)cc3F)c(C(=O)NOCCO)cc21 [Binimetinib],0.406 (active)
18,Nc1nc(=S)c2[nH]cnc2[nH]1 [Thioguanine],0.933
19,C=CC(=O)N1CCC[C@@H](n2nc(-c3ccc(Oc4ccccc4)cc3)c3c(N)ncnc32)C1 [Ibrutinib],0.733 (active)
20,CCc1ccc(CCOc2ccc(CC3SC(=O)NC3=O)cc2)nc1.Cl (stereo not given) [Pioglitazone hydrochloride],1.18
